Reference: article PMC7862700, “An all-to-all approach to the identification of sequence-specific readers for epigenetic DNA modifications on cytosine”

What was measured:
Assay in all cases: DAPPL (digital affinity profiling via proximity ligation, sequencing); 10 mM Tris-HCl pH 7.5, 50 mM NaCl, 1 mM DTT, 4% glycerol, room temperature, 30 min; GST-TFs on glutathione beads, 16-mer random dsDNA library, 0.1% formaldehyde crosslink after washing; high values mean tight binding
FLI1 = target: T1, FLI1 (Homo sapiens, UniProt Q01543 1-452); conditions: protein: recombinant; tags: N-terminal GST; dsDNA, one strand shown
T1 sequence: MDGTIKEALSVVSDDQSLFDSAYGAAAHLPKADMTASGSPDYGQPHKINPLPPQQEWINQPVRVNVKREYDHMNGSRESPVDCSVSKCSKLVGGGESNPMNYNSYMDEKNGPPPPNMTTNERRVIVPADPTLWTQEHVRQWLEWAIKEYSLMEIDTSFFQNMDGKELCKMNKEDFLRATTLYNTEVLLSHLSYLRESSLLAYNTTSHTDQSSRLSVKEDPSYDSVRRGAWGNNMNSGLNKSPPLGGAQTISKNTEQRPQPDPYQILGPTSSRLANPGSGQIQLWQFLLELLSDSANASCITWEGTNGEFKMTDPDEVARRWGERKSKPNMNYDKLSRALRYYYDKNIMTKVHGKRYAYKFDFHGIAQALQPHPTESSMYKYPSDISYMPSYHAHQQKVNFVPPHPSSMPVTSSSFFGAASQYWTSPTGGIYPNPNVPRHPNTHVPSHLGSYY
Procedure, shortened: (§1)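 The binding signal reported is, for every hexamer, its read frequency for a factor over its read frequency for the tag-only sample. Reads came from pools of yeast-expressed, GST-fused human transcription factors on glutathione beads, barcoded with DNA and mixed with that sample, which were incubated with 200 nmole of a random double-stranded 16-mer DNA library in Tris/NaCl/DTT/glycerol buffer at room temperature for 30 min. After washing, the pools were crosslinked with 0.1% formaldehyde, proximity-ligated with BsaI/T4 ligase for 1 h at 37 °C, PCR-amplified and sequenced on an Illumina NextSeq500.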

ELK1 = target: T2, ELK1 (Homo sapiens, UniProt P19419 1-428); conditions: protein: recombinant; tags: N-terminal GST; dsDNA, one strand shown
T2 sequence: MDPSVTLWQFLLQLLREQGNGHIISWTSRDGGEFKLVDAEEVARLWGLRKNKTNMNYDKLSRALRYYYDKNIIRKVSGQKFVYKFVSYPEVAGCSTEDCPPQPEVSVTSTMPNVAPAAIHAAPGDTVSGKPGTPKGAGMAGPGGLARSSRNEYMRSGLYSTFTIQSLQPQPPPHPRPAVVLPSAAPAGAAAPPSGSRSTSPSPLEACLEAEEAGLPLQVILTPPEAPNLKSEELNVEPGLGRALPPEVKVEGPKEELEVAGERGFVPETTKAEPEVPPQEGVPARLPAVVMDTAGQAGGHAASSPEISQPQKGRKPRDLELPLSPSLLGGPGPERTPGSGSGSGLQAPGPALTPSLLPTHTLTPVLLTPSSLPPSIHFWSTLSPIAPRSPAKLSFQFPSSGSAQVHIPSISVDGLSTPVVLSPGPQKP
Procedure, shortened: as §1

GABPA = target: T3, GABPA (Homo sapiens, UniProt Q06546 1-454); conditions: protein: recombinant; tags: N-terminal GST; dsDNA, one strand shown
T3 sequence: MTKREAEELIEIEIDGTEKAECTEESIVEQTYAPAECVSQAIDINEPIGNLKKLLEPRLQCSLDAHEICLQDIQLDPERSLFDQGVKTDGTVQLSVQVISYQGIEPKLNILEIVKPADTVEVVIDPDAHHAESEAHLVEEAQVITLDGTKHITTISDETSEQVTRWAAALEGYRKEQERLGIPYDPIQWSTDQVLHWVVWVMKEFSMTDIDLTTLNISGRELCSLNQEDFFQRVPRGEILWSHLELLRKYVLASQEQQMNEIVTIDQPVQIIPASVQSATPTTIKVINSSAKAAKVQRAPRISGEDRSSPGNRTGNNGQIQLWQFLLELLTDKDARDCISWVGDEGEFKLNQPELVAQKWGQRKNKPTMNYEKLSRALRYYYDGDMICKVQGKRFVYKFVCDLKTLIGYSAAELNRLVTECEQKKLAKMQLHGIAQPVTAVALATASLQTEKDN
Procedure, shortened: as §1

ERG = target: T4, ERG (Homo sapiens, UniProt P11308 1-479); conditions: protein: recombinant; tags: N-terminal GST; dsDNA, one strand shown
T4 sequence: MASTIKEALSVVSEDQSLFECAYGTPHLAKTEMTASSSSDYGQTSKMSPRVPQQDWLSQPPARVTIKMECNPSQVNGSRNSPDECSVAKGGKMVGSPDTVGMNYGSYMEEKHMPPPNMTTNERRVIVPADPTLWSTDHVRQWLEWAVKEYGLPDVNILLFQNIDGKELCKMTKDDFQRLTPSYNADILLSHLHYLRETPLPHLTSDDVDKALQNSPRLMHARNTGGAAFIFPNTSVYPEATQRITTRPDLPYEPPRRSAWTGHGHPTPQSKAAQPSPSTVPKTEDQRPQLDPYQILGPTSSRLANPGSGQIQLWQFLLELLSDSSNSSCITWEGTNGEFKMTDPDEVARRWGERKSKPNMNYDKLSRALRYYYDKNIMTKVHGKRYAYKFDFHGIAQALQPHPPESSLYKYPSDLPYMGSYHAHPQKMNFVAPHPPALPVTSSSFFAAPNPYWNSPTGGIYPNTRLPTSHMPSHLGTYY
Procedure, shortened: as §1

ELF1 = ELF1 (Homo sapiens, UniProt P32519 1-619); conditions: protein: recombinant; tags: N-terminal GST; dsDNA, one strand shown
Procedure, shortened: as §1

EHF = target: T5, EHF (Homo sapiens, UniProt Q9NZC4 1-300); conditions: protein: recombinant; tags: N-terminal GST; dsDNA, one strand shown
T5 sequence: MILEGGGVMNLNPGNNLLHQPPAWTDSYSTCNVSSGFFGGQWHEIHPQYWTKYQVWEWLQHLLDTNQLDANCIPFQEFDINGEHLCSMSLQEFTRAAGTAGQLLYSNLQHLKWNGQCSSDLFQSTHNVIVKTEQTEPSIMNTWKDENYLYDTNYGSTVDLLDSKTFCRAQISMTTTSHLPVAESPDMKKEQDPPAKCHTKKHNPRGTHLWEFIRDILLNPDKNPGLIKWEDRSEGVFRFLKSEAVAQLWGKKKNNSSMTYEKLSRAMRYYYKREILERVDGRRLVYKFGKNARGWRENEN
Procedure, shortened: as §1

SPI1 = SPI1 (Homo sapiens, UniProt P17947 1-270); conditions: protein: recombinant; tags: N-terminal GST; dsDNA, one strand shown
Procedure, shortened: as §1

SPIB = SPIB (Homo sapiens, UniProt Q01892 1-262); conditions: protein: recombinant; tags: N-terminal GST; dsDNA, one strand shown
Procedure, shortened: as §1

ELK3 = target: T6, ELK3 (Homo sapiens, UniProt P41970 1-407); conditions: protein: recombinant; tags: N-terminal GST; dsDNA, one strand shown
T6 sequence: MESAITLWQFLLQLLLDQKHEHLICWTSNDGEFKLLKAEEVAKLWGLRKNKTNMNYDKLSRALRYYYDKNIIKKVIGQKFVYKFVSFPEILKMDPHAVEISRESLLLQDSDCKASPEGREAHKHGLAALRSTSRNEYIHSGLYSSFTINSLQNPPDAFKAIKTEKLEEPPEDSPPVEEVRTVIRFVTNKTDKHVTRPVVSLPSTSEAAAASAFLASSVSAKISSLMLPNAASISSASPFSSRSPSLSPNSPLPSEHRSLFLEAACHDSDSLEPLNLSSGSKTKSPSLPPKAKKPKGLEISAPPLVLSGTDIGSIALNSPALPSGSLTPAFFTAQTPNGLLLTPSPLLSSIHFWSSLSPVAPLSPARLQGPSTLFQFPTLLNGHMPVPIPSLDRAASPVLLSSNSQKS
Procedure, shortened: as §1

FEV = target: T7, FEV (Homo sapiens, UniProt Q99581 1-238); conditions: protein: recombinant; tags: N-terminal GST; dsDNA, one strand shown
T7 sequence: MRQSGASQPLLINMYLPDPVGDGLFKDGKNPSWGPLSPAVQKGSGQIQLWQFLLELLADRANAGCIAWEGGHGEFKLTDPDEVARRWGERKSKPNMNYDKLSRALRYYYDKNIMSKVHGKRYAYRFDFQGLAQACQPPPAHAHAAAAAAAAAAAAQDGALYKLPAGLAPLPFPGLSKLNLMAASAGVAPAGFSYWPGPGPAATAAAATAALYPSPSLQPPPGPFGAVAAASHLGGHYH
Procedure, shortened: as §1

ETV5 = ETV5 (Homo sapiens, UniProt P41161 1-510); conditions: protein: recombinant; tags: N-terminal GST; dsDNA, one strand shown
Procedure, shortened: as §1

HSF1 = HSF1 (Homo sapiens, UniProt Q00613 1-529); conditions: protein: recombinant; tags: N-terminal GST; chain copies: 3; dsDNA, one strand shown
Procedure, shortened: as §1

SPIC = target: T8, SPIC (Homo sapiens, UniProt Q8N5J4 1-248); conditions: protein: recombinant; tags: N-terminal GST; dsDNA, one strand shown
T8 sequence: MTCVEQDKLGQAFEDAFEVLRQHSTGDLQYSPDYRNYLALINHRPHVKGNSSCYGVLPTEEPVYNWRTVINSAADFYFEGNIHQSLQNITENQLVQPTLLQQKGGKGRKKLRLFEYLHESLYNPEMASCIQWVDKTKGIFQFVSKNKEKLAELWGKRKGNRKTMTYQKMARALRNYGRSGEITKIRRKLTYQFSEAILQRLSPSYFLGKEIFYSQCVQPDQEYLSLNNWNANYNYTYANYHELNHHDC
Procedure, shortened: as §1

ELF4 = ELF4 (Homo sapiens, UniProt Q99607 1-663); conditions: protein: recombinant; tags: N-terminal GST; dsDNA, one strand shown
Procedure, shortened: as §1

ELK4 = target: T9, ELK4 (Homo sapiens, UniProt P28324-2 1-405); conditions: protein: recombinant; tags: N-terminal GST; dsDNA, one strand shown
T9 sequence: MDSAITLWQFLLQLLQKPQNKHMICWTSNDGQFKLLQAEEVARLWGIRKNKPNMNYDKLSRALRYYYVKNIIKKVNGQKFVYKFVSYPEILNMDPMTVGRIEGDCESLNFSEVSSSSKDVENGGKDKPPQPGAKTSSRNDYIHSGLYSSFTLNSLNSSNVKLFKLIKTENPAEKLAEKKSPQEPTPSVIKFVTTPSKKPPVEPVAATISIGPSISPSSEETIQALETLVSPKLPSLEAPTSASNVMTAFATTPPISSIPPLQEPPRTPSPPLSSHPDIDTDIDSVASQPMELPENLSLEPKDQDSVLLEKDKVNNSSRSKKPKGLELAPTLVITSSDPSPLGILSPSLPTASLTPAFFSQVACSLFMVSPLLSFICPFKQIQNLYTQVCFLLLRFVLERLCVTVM
Procedure, shortened: as §1

ETV2 = target: T10, ETV2 (Homo sapiens, UniProt O00321 1-342); conditions: protein: recombinant; tags: N-terminal GST; dsDNA, one strand shown
T10 sequence: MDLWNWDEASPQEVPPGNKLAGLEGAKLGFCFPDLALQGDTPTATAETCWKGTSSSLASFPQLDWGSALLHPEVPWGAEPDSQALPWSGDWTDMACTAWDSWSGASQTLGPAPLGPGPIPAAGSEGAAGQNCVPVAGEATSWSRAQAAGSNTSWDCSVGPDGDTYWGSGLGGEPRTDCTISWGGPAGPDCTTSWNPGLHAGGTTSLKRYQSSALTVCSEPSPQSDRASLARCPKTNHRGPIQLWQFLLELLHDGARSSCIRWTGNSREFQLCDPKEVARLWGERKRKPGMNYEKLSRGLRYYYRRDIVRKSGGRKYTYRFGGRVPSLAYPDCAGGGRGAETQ
Procedure, shortened: as §1

ELF3 = target: T11, ELF3 (Homo sapiens, UniProt P78545 1-371); conditions: protein: recombinant; tags: N-terminal GST; dsDNA, one strand shown
T11 sequence: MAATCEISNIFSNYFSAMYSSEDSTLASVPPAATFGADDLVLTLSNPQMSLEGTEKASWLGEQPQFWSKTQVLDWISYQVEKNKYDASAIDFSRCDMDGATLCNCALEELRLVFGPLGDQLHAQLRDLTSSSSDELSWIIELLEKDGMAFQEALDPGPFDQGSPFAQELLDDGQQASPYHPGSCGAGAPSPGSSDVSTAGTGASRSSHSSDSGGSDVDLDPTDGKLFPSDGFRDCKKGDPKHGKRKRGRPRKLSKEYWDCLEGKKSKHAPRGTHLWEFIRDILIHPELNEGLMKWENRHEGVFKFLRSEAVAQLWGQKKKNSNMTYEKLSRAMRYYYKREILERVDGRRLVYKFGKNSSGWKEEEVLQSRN
Procedure, shortened: as §1

CRX = CRX (Homo sapiens, UniProt O43186 1-299); conditions: protein: recombinant; tags: N-terminal GST; dsDNA, one strand shown
Procedure, shortened: as §1

ETV1 = ETV1 (Homo sapiens, UniProt P50549 1-477); conditions: protein: recombinant; tags: N-terminal GST; dsDNA, one strand shown
Procedure, shortened: as §1

ELF4, sequence (Q99607 whole entry): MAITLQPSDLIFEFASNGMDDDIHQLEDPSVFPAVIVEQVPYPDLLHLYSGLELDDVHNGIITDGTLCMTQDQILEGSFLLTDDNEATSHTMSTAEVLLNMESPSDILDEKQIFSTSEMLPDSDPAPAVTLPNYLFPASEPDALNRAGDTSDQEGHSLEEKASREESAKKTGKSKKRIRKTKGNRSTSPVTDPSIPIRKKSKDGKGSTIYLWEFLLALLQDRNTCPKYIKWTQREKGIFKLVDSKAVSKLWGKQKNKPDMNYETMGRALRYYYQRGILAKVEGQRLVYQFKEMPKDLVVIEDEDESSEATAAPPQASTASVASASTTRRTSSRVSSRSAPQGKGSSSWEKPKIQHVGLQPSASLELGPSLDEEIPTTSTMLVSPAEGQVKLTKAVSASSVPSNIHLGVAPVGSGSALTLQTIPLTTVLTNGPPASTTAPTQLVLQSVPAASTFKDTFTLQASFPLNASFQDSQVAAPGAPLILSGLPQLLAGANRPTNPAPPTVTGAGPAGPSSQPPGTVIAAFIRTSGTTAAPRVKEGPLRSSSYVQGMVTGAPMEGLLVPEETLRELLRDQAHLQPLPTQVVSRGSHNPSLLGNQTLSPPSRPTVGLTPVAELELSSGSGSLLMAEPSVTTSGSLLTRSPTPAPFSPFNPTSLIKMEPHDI
CRX, sequence (O43186 whole entry): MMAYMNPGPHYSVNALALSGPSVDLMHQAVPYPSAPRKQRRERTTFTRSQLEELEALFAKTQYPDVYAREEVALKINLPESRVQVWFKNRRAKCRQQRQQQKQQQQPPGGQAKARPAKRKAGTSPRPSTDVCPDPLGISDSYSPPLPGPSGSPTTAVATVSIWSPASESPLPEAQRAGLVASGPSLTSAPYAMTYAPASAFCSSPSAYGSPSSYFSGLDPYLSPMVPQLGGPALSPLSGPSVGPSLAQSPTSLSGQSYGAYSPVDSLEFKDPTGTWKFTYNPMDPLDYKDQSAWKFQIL
ELF1, sequence (P32519 whole entry): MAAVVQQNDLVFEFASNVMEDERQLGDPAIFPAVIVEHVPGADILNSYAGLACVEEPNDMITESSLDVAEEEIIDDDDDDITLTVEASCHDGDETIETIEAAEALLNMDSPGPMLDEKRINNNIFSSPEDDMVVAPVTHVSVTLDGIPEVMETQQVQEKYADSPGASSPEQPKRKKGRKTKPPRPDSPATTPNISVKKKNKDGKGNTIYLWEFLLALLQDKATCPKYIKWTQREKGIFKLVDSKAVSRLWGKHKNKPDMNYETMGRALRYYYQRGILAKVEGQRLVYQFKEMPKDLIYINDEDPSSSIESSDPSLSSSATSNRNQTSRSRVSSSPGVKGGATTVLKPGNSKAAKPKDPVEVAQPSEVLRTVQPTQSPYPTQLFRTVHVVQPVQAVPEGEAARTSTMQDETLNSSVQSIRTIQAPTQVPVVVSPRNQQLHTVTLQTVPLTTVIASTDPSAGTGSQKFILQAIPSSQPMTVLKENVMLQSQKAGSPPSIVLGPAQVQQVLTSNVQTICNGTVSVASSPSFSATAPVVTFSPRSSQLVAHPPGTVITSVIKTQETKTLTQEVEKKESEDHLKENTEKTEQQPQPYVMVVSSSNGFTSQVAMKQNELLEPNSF
ETV1, sequence (P50549 whole entry): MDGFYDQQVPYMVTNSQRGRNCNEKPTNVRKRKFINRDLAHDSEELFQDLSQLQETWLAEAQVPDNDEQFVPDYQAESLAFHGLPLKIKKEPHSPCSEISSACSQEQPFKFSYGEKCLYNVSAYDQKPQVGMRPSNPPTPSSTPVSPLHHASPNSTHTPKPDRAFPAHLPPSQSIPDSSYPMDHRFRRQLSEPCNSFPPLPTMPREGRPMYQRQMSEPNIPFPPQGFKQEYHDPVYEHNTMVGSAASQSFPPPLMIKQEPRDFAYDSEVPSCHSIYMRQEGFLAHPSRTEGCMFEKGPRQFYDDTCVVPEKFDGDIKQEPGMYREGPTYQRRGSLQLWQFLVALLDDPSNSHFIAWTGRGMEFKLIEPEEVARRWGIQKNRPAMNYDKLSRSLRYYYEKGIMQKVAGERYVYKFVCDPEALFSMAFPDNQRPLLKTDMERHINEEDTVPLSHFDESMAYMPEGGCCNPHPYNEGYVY
HSF1, sequence (Q00613 whole entry): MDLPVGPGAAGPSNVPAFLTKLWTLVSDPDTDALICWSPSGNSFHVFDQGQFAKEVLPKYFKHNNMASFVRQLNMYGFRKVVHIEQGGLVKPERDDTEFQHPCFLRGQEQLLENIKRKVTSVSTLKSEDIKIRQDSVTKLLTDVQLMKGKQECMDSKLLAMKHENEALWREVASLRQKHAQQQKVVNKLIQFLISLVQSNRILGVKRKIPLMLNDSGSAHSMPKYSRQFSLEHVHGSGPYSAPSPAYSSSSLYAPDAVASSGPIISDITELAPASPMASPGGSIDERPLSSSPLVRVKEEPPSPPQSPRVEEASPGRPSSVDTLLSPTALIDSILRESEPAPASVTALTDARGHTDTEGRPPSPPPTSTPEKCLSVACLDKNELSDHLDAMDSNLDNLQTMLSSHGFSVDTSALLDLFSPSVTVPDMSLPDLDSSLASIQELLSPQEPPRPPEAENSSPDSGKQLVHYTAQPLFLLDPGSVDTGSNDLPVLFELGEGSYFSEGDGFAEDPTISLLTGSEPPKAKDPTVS
SPIB, sequence (Q01892 whole entry): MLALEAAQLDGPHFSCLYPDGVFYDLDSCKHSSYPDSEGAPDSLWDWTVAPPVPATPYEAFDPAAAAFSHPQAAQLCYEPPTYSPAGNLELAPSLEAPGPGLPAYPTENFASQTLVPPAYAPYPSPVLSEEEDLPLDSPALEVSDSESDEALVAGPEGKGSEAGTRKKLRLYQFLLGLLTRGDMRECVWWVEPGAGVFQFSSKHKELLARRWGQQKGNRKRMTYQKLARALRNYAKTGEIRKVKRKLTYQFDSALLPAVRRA
ETV5, sequence (P41161 whole entry): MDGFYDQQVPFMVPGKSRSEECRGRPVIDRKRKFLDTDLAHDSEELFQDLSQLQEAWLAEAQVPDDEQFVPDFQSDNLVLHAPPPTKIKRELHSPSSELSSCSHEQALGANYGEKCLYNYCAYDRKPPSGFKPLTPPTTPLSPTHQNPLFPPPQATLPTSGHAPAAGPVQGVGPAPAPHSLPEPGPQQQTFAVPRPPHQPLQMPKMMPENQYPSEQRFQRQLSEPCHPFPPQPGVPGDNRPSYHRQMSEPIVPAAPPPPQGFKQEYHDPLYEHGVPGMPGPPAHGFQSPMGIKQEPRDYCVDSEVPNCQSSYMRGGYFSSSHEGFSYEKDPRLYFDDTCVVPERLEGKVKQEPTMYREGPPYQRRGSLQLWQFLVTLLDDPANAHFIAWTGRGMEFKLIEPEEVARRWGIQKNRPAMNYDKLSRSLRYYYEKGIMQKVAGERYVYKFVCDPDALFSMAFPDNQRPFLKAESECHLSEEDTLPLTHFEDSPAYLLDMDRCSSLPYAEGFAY

ACTTTC
binding signal (FLI1): 1.55 fold enrichment (6-mer frequency, TF over GST control)
binding signal (ELK1): 1.65 fold enrichment (6-mer frequency, TF over GST control)
binding signal (GABPA): 1.59 fold enrichment (6-mer frequency, TF over GST control)
binding signal (ERG): 1.46 fold enrichment (6-mer frequency, TF over GST control)
binding signal (ELF1): 1.63 fold enrichment (6-mer frequency, TF over GST control)
binding signal (EHF): 1.59 fold enrichment (6-mer frequency, TF over GST control)
binding signal (SPI1): 1.66 fold enrichment (6-mer frequency, TF over GST control)
binding signal (SPIB): 1.7 fold enrichment (6-mer frequency, TF over GST control)
binding signal (ELK3): 1.62 fold enrichment (6-mer frequency, TF over GST control)
binding signal (FEV): 1.49 fold enrichment (6-mer frequency, TF over GST control)
binding signal (ETV5): 1.65 fold enrichment (6-mer frequency, TF over GST control)
binding signal (HSF1): 2.49 fold enrichment (6-mer frequency, TF over GST control)
binding signal (SPIC): 1.6 fold enrichment (6-mer frequency, TF over GST control)
binding signal (ELF4): 1.53 fold enrichment (6-mer frequency, TF over GST control)
binding signal (ELK4): 1.86 fold enrichment (6-mer frequency, TF over GST control)
binding signal (ETV2): 1.62 fold enrichment (6-mer frequency, TF over GST control)
binding signal (ELF3): 1.6 fold enrichment (6-mer frequency, TF over GST control)
binding signal (CRX): 1.63 fold enrichment (6-mer frequency, TF over GST control)
binding signal (ETV1): 1.7 fold enrichment (6-mer frequency, TF over GST control)
